The results in this text go back to PubChem BioAssay (NCI).

The structures appear in SMILES notation. This is part of a sample that, as a whole, favours compounds with a hit. Of some 83,000 tested, about 20% had one in any assay.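 Step 1: grow cells in 96-well plates. Step 2: add test compound at a single concentration. Step 3: incubate 48 h. Step 4: record percent growth.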 A number with no mark means an inactive call. Calls of active or inactive are those of the source. How the source made its calls: active means growth percent below 10; inactive means the rest.

Holding throughout (test): NCI-60 one-dose screen, 48 h (100 = growth as untreated, 0 = no growth, -100 = all killed)
What all share (details): 10 µM unless noted

The subject of assay [1] is HCT-15 colon.
In assay [2] the test system is HT29 colon.
The test system of assay [3] is SNB-75 CNS.
Assay [4] concerns SNB-19 CNS.
For assay [5], the system named is U251 CNS.
Assay [6] has as its system PC-3 prostate.
The subject of assay [7] is SK-MEL-5 melanoma.
The subject of assay [8] is UACC-62 melanoma.
For assay [9], the system named is SK-MEL-28 melanoma.

Regarding `C(=C\c1c[nH]c2ccccc12)/c1ccc2ccccc2n1`, the growth in [1] is 53.9%; in [2], 33.4%; in assay [3], 81.1%; in assay [4] it was 84.4%; in assay [5] it was 59.7%; in assay [6] it was 59.3%. Moreover, the values for the growth in assay [7], in [8] and in assay [9] were 96%, 86.8% and 107%, respectively.
`COc1cnc2c(c1)C(=O)c1c-2n(CCCN2CCN(CCO)CC2)c(=O)c2cc([N+](=O)[O-])ccc12`: the growth in [1] was -26.3% (active); in assay [2] it was -85.7% (active); in assay [3], 73.1%; in [4], -1.88% (active); in [5] it was -84.2% (active); in assay [6], 44.4%. The growth in [7] is 53.9%; in assay [8] it was 37.8%; in assay [9] it was 102%.
`CC(=O)n1c(/C(C#N)=C/c2ccc(N(C)C)cc2)cc2ccccc21`: the growth in assay [1] is 23.9%; in assay [2], 9.7% (active); in assay [3], -6.19% (active); in [4], 35.8%; in assay [5], 36.4%; in assay [6], 39.4%. Moreover, the growth is 29.7% in assay [7], 26.8% in [8] and 60.8% in assay [9].
As to `CC(C)(C)c1cc(-n2c(-c3ccc(Cl)cc3)nc3cc(C(=O)Nc4ccc(Cl)cc4)ccc32)n[nH]1`, the growth in [1] was 39.2%; in assay [2] it was 89.5%; in assay [3], 60.7%; in [4], 60.2%; in assay [5] it was 53.2%; in assay [6], 33.7%. In addition, the growth was 44.8% in assay [7], 39% in [8] and 79.7% in assay [9].
As to `c1ccc2[nH]c(-c3cc(-c4ccc5c(c4)OCO5)n[nH]3)nc2c1`, the growth in [1] is 56.7%; in [2], 67.5%; in assay [3] it was 33.8%; in [4], 68.3%; in [5], 36.6%; in [6], 50.4%. The growth was 13.2% in [7], 49.7% in [8] and 71.3% in [9].
Turning to `Cc1ccc2c(c1)c(-c1nc(-c3c[nH]c4ncccc34)cs1)cn2C`, the growth was 86.5% in [1]; 69% in assay [2]; 91.2% in [3]; 107% in [4]; 98.6% in assay [5]; 85.7% in [6]. Also, the figures for the growth in [7], in assay [8] and in [9] were 98.8%, 94.5% and 109%, respectively.
For the molecule `COc1cc(/C=N/NC(=S)NNC(=S)NC2CCCCC2)cc(OC)c1OC`, the growth in [1] is 91.9%; in [2], 108%; in [3], 91.5%; in assay [4], 98.3%; in assay [5], 100%; in assay [6], 81.3%. The growth in [7] was 92.5%; in [8], 85.8%; in assay [9], 99%.
`C/C(Cc1ccc(Cl)cc1)=C(/c1ccc(Cl)cc1)c1ccc(OCCN2CCCC2)cc1`: the growth is 28.3% in [1]; 22.1% in assay [2]; 78.2% in assay [3]; 89.8% in [4]; 58.3% in [5]; 65.4% in [6]. Moreover, the results for the growth in [7], in assay [8] and in [9] were 93.1%, 95.6% and 98.2%, respectively.
With `Cc1cc2nc3c4cc(N)ccc4n(CCN(C)C)c3nc2cc1C`, the growth in assay [1] was -24% (active); in [2] it was 14.3%; in assay [3], 20.1%; in [4] it was 13.2%; in assay [5], 16.2%; in assay [6], 21.8%. The growth was 21.8% in assay [7], 6.43% (active) in [8] and 13.3% in assay [9].
Take `COc1ccc(/C=C(\C#N)c2cc3ccccc3n2C(C)=O)cc1`: the growth in assay [1] was 41%; in assay [2], 68.8%; in [3], 74%; in assay [4] it was 87.2%; in [5], 87.1%; in assay [6] it was 84.6%. Further, the growth in assay [7] was 92.2%; in assay [8], 74.1%; in [9], 87.2%.
`CCN1CCN(C(=O)[C@]23CCC(C)(C)C[C@@H]2C2=CC[C@@H]4[C@@]5(C)C/C(=C/c6cccnc6)C(=O)C(C)(C)[C@@H]5CC[C@@]4(C)[C@]2(C)CC3)CC1`: the growth is 13.7% in assay [1]; 10.6% in assay [2]; 45.3% in assay [3]; 48.3% in assay [4]; -88.1% (active) in assay [5]; 17.2% in [6]. Moreover, the growth in assay [7] was -91% (active); in [8], 26.6%; in assay [9] it was 41.7%.
With `C=C(C)[C@@H]1CC[C@]2(C=O)CC[C@]3(C)[C@H](CC[C@@H]4[C@@]5(C)C/C(=C/c6cccnc6)C(=O)C(C)(C)[C@@H]5CC[C@]43C)[C@@H]12`, the growth is 57.6% in [1]; 72% in assay [2]; 101% in [3]; 84.4% in [4]; 73.4% in [5]; 41.8% in [6]. For the same molecule, the growth in assay [7] was 74.4%; in [8], 61.5%; in assay [9], 93.3%.
As to `CC1(C)CC[C@]2(CO)CC[C@]3(C)C(=CC[C@@H]4[C@@]5(C)CC[C@H](NCO)C(C)(C)[C@@H]5CC[C@]43C)[C@@H]2C1`, the growth in [1] is -76.1% (active); in [2] it was -43.2% (active); in assay [3] it was -2.38% (active); in assay [4], 17.8%; in assay [5], -79.4% (active); in assay [6], 7.13% (active). In addition, the growth in assay [7] is -2.6% (active); in assay [8] it was -73% (active); in [9], 60.8%.
